Source: PubChem BioAssay (NCATS)
Several values for one entry are separate records, joined by “and”; a condition that tells them apart may be missing. Identical values can stand only once. Records with an inconclusive call do not appear. Where a structure was tested more than once in an assay, its records may differ in their call. Activity calls are given as the source filed them. Unless noted, calls come from the whole dose curve; as a rule, active = well fitted curve in the direction sought with a large enough effect; inconclusive = small, poorly fitted or top-dose-only effect, or another doubt; inactive = no such curve, though single readings can be large; an effect the other way counts as inactive or inconclusive.

Legend:
[1] = Cell Viability - BJ (AID 421; calls by dose curve;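 note: potency is the fitted concentration of half-maximal effect; cells exposed to compound for 40 hours at 37 °C before readout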); details: BJ fibroblast viability, qHTS
Procedure, shortened: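 Normal human BJ foreskin fibroblasts, 1500/well in complete medium, treated 40 hr at 37 °C. Cellular ATP by CellTiter-Glo luminescence; normalized to DMSO and 100 uM tamoxifen, AC50 from Hill fit.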

[2] = Cell Viability - SK-N-SH (AID 435; calls by dose curve; note: potency is the fitted concentration of half-maximal effect); details: SK-N-SH neuroblastoma cell viability qHTS
Procedure, shortened: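 qHTS cytotoxicity: CellTiter-Glo ATP luminescence after 40 h compound exposure of human neuroblastoma SK-N-SH cells at 37 °C. AC50 derived by Hill-equation fitting, with DMSO as basal and 100 uM tamoxifen as full inhibition.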

[3] = target: Mitogen-activated protein kinase 10 (Mus musculus) (UniProt Q61831); assay: JNK3 AlphaScreen Assay (AID 530; active = well fitted curve in either direction with a large enough effect, not every such curve was filed as active;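 note: kinase came from lysate of stimulated human HepG2 cells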; note: potency is the fitted concentration of half-maximal effect)
Procedure, shortened: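 Pre-activated (IL-1β/TNFα) JNK3 in HepG2 lysates phosphorylates biotin-GST-cJun(1-79), 10 uM ATP; anti-phospho-cJun(Ser73) AlphaScreen read at room temperature, pH 7.6 Tris buffer. Compounds pre-incubated 15 min as titrations.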

[4] = Cell Viability - N2a (AID 540); details: N2a mouse neuroblastoma cell viability; activity change, negative = cytotoxicity: at 92.2 µM (top of the series); note: nearly all actives have a fitted effect of over 45% in size; note: potency is the fitted concentration of half-maximal effect;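 for activity change, negative = cytotoxicity: plate controls were DMSO alone for no effect and tamoxifen control for full effect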
Procedure, shortened: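 Mouse neuroblastoma N2a cells, 1500/well, exposed to compounds 40 h at 37 °C in complete medium. Viability measured as cellular ATP by CellTiter-Glo luminescence; AC50 from Hill fits of concentration-response.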

[5] = Cell Viability - SH-SY5Y (AID 544); details: SH-SY5Y neuroblastoma cell viability; viability change, negative = cytotoxic: at 92.2 µM (top of the series); note: nearly all actives have a fitted effect of over 55% in size; note: potency is the fitted concentration of half-maximal effect;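 for viability change, negative = cytotoxic: 0% = DMSO alone and -100% = 100 µM tamoxifen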
Procedure, shortened: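 SH-SY5Y human neuroblastoma cells (1500/well) incubated 5 h, then compound-treated 40 h at 37 °C in complete medium. Viability read as intracellular ATP by CellTiter-Glo luminescence after 20 min; AC50 from Hill-equation fits of qHTS concentration-response.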

[6] = Cell Viability - Renal Proximal Tubule (AID 545); details: renal proximal tubule cells viability, primary cells of rat origin; activity change, negative = cytotoxicity: at 91.7 µM (top of the series); note: nearly all actives have a fitted effect of over 40% in size; note: potency is the fitted concentration of half-maximal effect;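 for activity change, negative = cytotoxicity: 0% = DMSO only and -100% = 100 µM tamoxifen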
Procedure, shortened: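 Viability taken as intracellular ATP (CellTiter-Glo luminescence) after 40 hr, 37 °C compound treatment of primary proximal tubule cells from rat kidney, 1000 cells/well; Hill-equation fits of qHTS concentration-response data gave AC50.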

[7] = Cellular Toxicity (caspase-3) HepG2 (AID 654); note: potency is the fitted concentration of half-maximal effect;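 for caspase-3 activation: cells exposed to compound for 16 hours before reading; 0% = DMSO alone and 100% = caspase signal from 100 µM tamoxifen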
Procedure, shortened: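 HepG2 cells (1500/well) were treated 16 h at 37 °C in complete medium, then caspase 3/7 activity was read by Caspase-Glo luminescence. Data were normalized to DMSO and 100 uM tamoxifen; AC50 came from Hill-equation fits of qHTS concentration-response.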

[8] = Cellular Toxicity (caspase-3) HUV-EC-C (AID 656);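 note: 0% = DMSO basal and 100% = 100 µM tamoxifen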
Procedure, shortened: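 Luminescent Caspase-Glo 3/7 readout after 16 h, 37 °C compound exposure of HUV-EC-C endothelial cells, 1000 per well, complete medium. AC50 derived by Hill fitting, with DMSO as baseline and 100 uM tamoxifen as full activation.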

[9] = Cellular Toxicity (caspase-3) N2a (AID 665); details: Potency: caspase-3 activation;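 note: compound exposure lasted 16 h at 37 °C before readout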
Procedure, shortened: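 Mouse N2a neuroblastoma cells, 1500 per well, treated 16 h at 37 °C in complete medium; caspase-3/7 activity by Caspase-Glo luminescence after 1 h. Normalized to DMSO and 10 uM staurosporine; AC50 from Hill fits.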

[10] = Cellular Toxicity (caspase-3) Renal Proximal Tubule (AID 667);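 note: cells exposed to compound for 16 hours at 37 °C before detection; 0% = DMSO basal and 100% = 10 µM staurosporine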
Procedure, shortened: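 Caspase 3/7 activation measured by luminescent aminoluciferin release in primary rat proximal tubule cells after 16 hr compound exposure at 37 °C. AC50 from Hill-fitted concentration-response, scaled between DMSO and 10 uM staurosporine.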

[11] = target: Peroxisome proliferator-activated receptor alpha (Homo sapiens) (UniProt Q07869); assay: qHTS assay for small molecule agonists of the peroxisome proliferator-activated receptor alpha (PPARalpha) signaling pathway (AID 651778); details: PathHunter PPARalpha complementation, chemiluminescence, 6 h; max response: stronger effect = higher value; note: % of control where 0% means no effect
Sequence of Peroxisome proliferator-activated receptor alpha (Homo sapiens) (Q07869 whole entry, looked up, the tested form may be a part): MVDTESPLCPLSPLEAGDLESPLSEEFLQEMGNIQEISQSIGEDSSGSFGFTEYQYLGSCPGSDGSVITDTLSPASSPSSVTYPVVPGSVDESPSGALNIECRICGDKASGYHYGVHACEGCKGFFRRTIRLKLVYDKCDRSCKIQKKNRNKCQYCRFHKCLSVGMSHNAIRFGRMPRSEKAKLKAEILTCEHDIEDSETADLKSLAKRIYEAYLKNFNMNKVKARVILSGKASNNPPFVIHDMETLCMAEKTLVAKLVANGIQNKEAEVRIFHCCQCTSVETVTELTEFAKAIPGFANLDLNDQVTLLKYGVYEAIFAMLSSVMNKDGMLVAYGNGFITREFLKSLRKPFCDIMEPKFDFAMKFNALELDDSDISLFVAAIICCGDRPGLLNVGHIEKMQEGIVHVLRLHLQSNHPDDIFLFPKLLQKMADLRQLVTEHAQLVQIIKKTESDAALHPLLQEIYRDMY
Procedure, shortened: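 Enzyme-fragment complementation assay in which ligand-bound PPARalpha translocates and forms an active enzyme that generates chemiluminescence. Cells were plated overnight, exposed to compound for 6 hr at 37 C, and then given detection reagent for 60 min at room temperature.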

[12] = qHTS assay for cell viability of HEK293 cells (AID 743288); details: ATP luminescence (CellTiter-Glo), 18 h; max response: stronger effect = lower value; note: nearly all actives have a fitted effect of over 50% in size; note: potency is the fitted concentration of half-maximal effect; for max response: % is set by controls: 0 for no effect and ±100 for the full control effect
Procedure, shortened: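 Total intracellular ATP, measured with a luciferase-coupled reagent, indicates the number of viable HEK293 cells. Exposure to test chemicals lasts 18 h at 37 C in 1,536-well format at 2,000 cells/well.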

[13] = qHTS assay for cell viability of the p53RE-bla HCT-116 cell line (AID 743292); note: nearly all actives have a fitted effect of over 55% in size; note: potency is the fitted concentration of half-maximal effect; for activity change, negative = cytotoxicity: % is set by controls: 0 for no effect and ±100 for the full control effect
Procedure, shortened: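 Compound-exposed HCT-116 (p53RE-bla) cells, 4,000 per well, were kept 16 h at 37 C following a 5 h preincubation. Cell number was estimated from total ATP by CellTiter-Glo luminescence read after 30 min at room temperature.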

[14] = NFAT Signaling Pathway (AID 444; active = well fitted curve in either direction with a large enough effect, not every such curve was filed as active;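 note: carbachol stimulus at about its EC50 of 1 µM final; % is set by controls: 0 for no effect and ±100 for the full control effect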); details: Jurkat NFAT-bla M1, carbachol, beta-lactamase ratio, 5 h
Procedure, shortened: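 Jurkat cells with NFAT-driven β-lactamase reporter and co-expressed M1 receptor, stimulated with carbachol (final 1 uM, ~EC50), compound titration, 5 h at 37 °C. CCF4 loaded 1 h at RT; 460/530 nm ratio gave %activity and AC50.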

[15] = Stat Signaling Pathway (AID 446; active = well fitted curve in either direction with a large enough effect, not every such curve was filed as active;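 note: ME-180 cervical cancer cells given 40 pM IL-6 alongside compound; SIE-controlled beta-lactamase reporter measured as 460/530 nm FRET emission ratio; % is set by controls: 0 for no effect and ±100 for the full control effect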); details: ME-180 SIE beta-lactamase reporter, IL-6 stimulated, 5 h
Procedure, shortened: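 ME-180 cells carrying a SIE-driven beta-lactamase reporter are stimulated with 40 pM IL-6 for 5 h at 37C in the presence of compound. The 460/530 nm FRET substrate ratio is read after 2.5 h at RT. Data are normalised to 300 pM IL-6 and to 125 nM JAK inhibitor controls.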

[16] = target: Glucocorticoid receptor (Homo sapiens) (UniProt P04150); assay: GR-GFP Redistribution (AID 450;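 active = compounds whose dose series gives a full or clear partial fitted curve of increased nuclear translocation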; note: potency is the fitted concentration of half-maximal effect)
Sequence of Glucocorticoid receptor (Homo sapiens) (P04150 whole entry, looked up): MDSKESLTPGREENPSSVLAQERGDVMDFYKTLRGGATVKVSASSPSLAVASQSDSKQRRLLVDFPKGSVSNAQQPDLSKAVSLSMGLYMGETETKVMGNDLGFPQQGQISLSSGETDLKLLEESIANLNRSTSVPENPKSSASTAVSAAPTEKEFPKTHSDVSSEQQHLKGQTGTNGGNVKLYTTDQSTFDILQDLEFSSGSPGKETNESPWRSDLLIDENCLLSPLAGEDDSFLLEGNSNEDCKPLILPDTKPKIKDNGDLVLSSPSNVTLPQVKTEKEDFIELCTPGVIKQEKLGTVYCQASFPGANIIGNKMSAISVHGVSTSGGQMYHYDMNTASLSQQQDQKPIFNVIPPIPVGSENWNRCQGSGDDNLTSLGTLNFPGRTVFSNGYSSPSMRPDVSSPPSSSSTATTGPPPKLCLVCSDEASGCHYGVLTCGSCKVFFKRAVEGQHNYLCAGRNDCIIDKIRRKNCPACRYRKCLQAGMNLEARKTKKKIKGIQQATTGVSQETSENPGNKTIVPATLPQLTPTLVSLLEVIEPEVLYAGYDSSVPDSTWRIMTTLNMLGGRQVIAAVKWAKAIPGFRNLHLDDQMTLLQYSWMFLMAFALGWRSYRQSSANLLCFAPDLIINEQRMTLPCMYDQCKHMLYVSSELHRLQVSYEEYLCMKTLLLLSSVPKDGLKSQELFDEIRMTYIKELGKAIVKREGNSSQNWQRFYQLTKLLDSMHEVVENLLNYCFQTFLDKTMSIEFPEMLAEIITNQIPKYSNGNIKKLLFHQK

[17] = target: Cytochrome P450 3A4 (Homo sapiens) (UniProt P08684); assay: qHTS Assay for Activators of Cytochrome P450 3A4 (AID 885); note: nearly all actives have a fitted effect of over 65% in size
Sequence of Cytochrome P450 3A4 (Homo sapiens) (P08684 whole entry, looked up): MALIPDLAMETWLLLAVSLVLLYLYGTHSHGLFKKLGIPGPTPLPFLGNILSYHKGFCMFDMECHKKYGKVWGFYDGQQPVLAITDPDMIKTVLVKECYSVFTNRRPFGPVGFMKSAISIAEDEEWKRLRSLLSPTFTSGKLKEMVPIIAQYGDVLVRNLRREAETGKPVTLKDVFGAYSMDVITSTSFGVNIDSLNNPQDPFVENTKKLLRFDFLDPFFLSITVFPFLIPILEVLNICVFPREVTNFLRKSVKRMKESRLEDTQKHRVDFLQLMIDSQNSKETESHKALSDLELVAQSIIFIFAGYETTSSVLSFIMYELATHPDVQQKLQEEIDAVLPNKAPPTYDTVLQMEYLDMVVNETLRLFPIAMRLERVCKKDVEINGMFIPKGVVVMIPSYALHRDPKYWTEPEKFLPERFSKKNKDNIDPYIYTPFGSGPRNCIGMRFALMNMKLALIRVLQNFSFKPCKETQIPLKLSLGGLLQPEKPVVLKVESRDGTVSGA
Procedure, shortened: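 Human CYP3A4 (20 nM) with Luciferin-PPXE at 25 uM (its KM) in 200 mM KPO4; 10 min compound preincubation, then NADPH regeneration and 60 min reaction at RT. Luciferin read by luminescence; normalized to 57 uM ketoconazole full inhibition.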

[18] = at 17.2 µM (top of the series) unless noted

c1ccc2c(c1)-c1cccc3c1c-2cc1ccccc13
inactive: Potency [1] > 92 µM | Potency [2] > 92 µM | Potency [4] | Potency [5] | Potency [6] | Potency [7] | Potency [8] | Potency [9] | outcome [10] | max response [11] -0.066% and -2.89% | max response [12] -13.5% and -14.9% | Potency [13]
active: Potency [3] 2.51 µM [activator]

c1ccc2c(c1)ccc1cc3c(ccc4ccccc43)cc12
inactive: Potency [1] > 92 µM | Potency [2] > 92 µM | Potency [4] | Potency [5] | Potency [6] | Potency [7] | Potency [8] | Potency [9] | outcome [10] | max response [11] -1.24% | max response [12] -4.73% | Potency [13]

CCn1cc(C(=O)NCc2ccco2)c(=O)c2cc(F)c(N3CCN(C(=O)c4ccco4)CC3)cc21
inactive: activity change, negative = inhibition [14, 18] -28.1% | activity, negative = inhibition [15, 18] -28.5%

O=[N+]([O-])c1cc([N+](=O)[O-])c2ccc(S(=O)(=O)O)cc2c1O
inactive: Potency [1] > 92 µM | Potency [2] > 92 µM | Potency [4] | Potency [5] | Potency [6] | Potency [7] | Potency [8] | Potency [9] | outcome [10] | max response [12] -2.67% | Potency [13]

COc1ccc(OCC(O)Cn2c(Nc3cccc(C)c3)nc3c2c(=O)n(C)c(=O)n3C)cc1 (stereo unspecified)
inactive: activity change, negative = inhibition [14, 18] 8.48% | activity, negative = inhibition [15, 18] -15.9% | Potency [16] > 20.6 µM

CCC(C)Nc1ccc(NC(C)CC)cc1 (stereo unspecified)
active: Potency [1] 14 µM | Potency [2] 8.73 µM | Potency [4] 15.8 µM | Potency [5] 5.01 µM | activity change, negative = cytotoxicity [6] -100% | Potency [12] 28.2 µM | Potency [13] 35.5 µM and 28.2 µM
inactive: Potency [7] | Potency [8] | Potency [9] | outcome [10] | Potency [17] | max response [11] -4.78% and -5%

CCOc1ccc(C2C(C#N)=C(N)Oc3cc(C)n(CCN4CCOCC4)c(=O)c32)cc1OCC (stereo unspecified)
inactive: activity change, negative = inhibition [14, 18] 7.01% | activity, negative = inhibition [15, 18] 0.201% | Potency [16] > 20.6 µM

CC(=O)Nc1ccc(C(=O)CCl)cc1
active: Potency [1] 36.2 µM | Potency [2] 15.6 µM | Potency [4] 25.1 µM | Potency [5] 3.16 µM | Potency [6] 31.6 µM | Potency [12] 22.4 µM and 25.1 µM
inactive: Potency [3] | Potency [7] | Potency [8] | Potency [9] | outcome [10] | max response [11] -5.76% and -2.53% | Potency [13]

COc1cc2c(c(OC)c1OC)-c1ccc(OC)c(=O)cc1[C@H](NC(C)=O)CC2
inactive: activity change, negative = inhibition ([14]; at 17.2 µM (top of the series)) -4.77% | activity change, negative = inhibition ([14]; at 38 µM (top of the series)) 3.11% | activity, negative = inhibition ([15]; at 17.2 µM (top of the series)) 4.59% | activity, negative = inhibition ([15]; at 38 µM (top of the series)) -18.3% | Potency [3]

C=CC(=O)OCCOCCOC(=O)C=C
inactive: Potency [3] | Potency [7] | Potency [8] | Potency [9] | outcome [10] | max response [11] -4.05% | Potency [13]
active: Potency [1] 35.8 µM | Potency [2] 22.7 µM | activity change, negative = cytotoxicity [4] -114% | Potency [5] 6.31 µM | Potency [6] 20 µM

CNc1ccc(O)cc1
inactive: Potency [3] | Potency [7] | Potency [8] | Potency [9] | outcome [10] | max response [11] -6.09%
active: Potency [2] 23.5 µM | Potency [4] 31.6 µM | Potency [5] 2 µM | Potency [12] 35.5 µM | Potency [13] 70.8 µM

Cc1cccc(Nc2ncnc3ccccc23)c1
inactive: activity change, negative = inhibition [14, 18] -1.27% | activity, negative = inhibition [15, 18] -0.134% | Potency [16] > 20.6 µM

CCC[C@@H]1C[C@@H](C(=O)N[C@H]([C@@H](C)O)[C@H]2O[C@H](SC)[C@H](O)[C@@H](O)C2O)N(C)C1 (stereo partly specified)
inactive: activity change, negative = inhibition [14, 18] 8.75% | activity, negative = inhibition [15, 18] -0.0835% | Potency [16] > 20.6 µM

COC(=O)c1ccccc1NC(=O)CSc1nnc(-c2ccncc2)o1
inactive: activity change, negative = inhibition [14, 18] 4.54% | activity, negative = inhibition [15, 18] 0.0286% | Potency [16] > 20.6 µM

ClC1=C(Cl)C(Cl)(Cl)C(Cl)=C1Cl
inactive: Potency [1] > 92 µM | Potency [2] > 92 µM | Potency [3] | Potency [5] | Potency [6] | Potency [8] | Potency [9] | outcome [10] | max response [11] -0.568% and 0.283% | max response [12] -13.8%
25.1 µM (active) and inactive: Potency [13]
active: Potency [7] 10 µM | Potency [12] 11.2 µM

CCCCCCCC[N+](CCCCCCCC)(CCCCCCCC)CCCCCCCC
inactive: Potency [3] | Potency [17] | max response [11] 6.05%
active: Potency [1] 14.5 µM | Potency [2] 9.44 µM | Potency [4] 3.16 µM | Potency [5] 7.94 µM | Potency [6] 10 µM | Potency [7] 12.6 µM | Potency [12] 28.2 µM | Potency [13] 44.7 µM
